The list is not random: actives were taken first. Their share in the collection is about 10%.
HEK293 tox = HEK 293 cell cytotoxicity | HEK 293 viability, ATP luminescence (CellTiter-Glo), 48-72 h | Potency, µM (doses to about 115 µM), hits mostly inhibitors | hit rate 6.6% among 94,000 | AID 1345083; further: nearly all actives have a fitted effect of over 60% in size
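Viability of HEK 293 cells, plated at 250 cells/well, was judged by cellular ATP after compound treatment for 48 or 72 hr. Luminescence was imaged 10 min after CellTiter-Glo addition at room temperature.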
NPR1 antag = blocks ANP-stimulated signaling of human Npr1 receptor. Potency, µM (doses to about 46.3 µM), actives largely listed as inhibitors. HEK293 hNpr1 GloSensor cGMP, ANP-stimulated luminescence. hit rate 1.6% among 76,000; calls by dose curve; further: nearly all actives have a fitted effect of over 60% in size
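HEK293 cells stably expressing human Npr1 and cGMP GloSensor pGS-40F, loaded 2 h with 2% GloSensor reagent, given compound 30 min at room temperature. Luminescence read before and 20 min after 0.1 nM hNppA.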
Luciferase inh = Photinus pyralis luciferase inhibition | P08659 | AID 1347043 | Potency, µM (titrated, usually from 115 µM), hits mostly inhibitors | hit rate 2.5% among 76,000 | purified P. pyralis luciferase, luminescence, biochemical; further: nearly all actives have a fitted effect of over 65% in size
Target sequence (P08659 whole entry, looked up): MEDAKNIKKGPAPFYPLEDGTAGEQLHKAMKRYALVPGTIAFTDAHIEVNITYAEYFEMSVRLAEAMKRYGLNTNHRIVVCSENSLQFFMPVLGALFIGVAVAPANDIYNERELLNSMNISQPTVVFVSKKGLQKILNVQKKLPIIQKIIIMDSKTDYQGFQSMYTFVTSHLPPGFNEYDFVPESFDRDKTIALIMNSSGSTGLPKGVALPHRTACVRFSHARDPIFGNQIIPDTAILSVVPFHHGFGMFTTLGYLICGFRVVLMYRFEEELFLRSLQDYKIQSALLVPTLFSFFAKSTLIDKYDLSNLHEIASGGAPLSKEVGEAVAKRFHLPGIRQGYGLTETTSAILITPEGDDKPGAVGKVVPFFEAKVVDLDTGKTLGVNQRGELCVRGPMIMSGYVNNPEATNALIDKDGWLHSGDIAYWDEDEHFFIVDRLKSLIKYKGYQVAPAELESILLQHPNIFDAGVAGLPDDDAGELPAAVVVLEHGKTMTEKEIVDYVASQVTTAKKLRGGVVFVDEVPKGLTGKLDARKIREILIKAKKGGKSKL
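Luminescence read by CCD imager after adding enzyme (10nM final) to wells holding compound, titrated in qHTS. Substrates 10uM each D-luciferin and ATP; buffer 50mM Tris acetate pH 7.5, 10mM Mg acetate, Tween-20, BSA.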
GPT2 inh = blocks human glutamate pyruvate transaminase 2; Potency, µM (doses to about 57.7 µM), actives largely listed as inhibitors; hit rate 0.25% among 100,000; Q8TD30; Recombinant GPT2, coupled pyruvate oxidase/HRP Amplex Red fluorescence; further: nearly all actives have a fitted effect of over 60% in size
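Recombinant GPT2 (10ng/uL) with 250uM a-KG and 2mM L-alanine, 30 min at room temperature, in HEPES pH 7.5 buffer. Pyruvate detected by pyruvate oxidase/HRP/Amplex Red fluorescence after 30 min in the dark; AOA (50uM) as positive control.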
NIH3T3 tox = cytotoxic compounds in NIH 3T3 cells; Potency, µM (highest dose often 96.7 µM), most hits filed as inhibitors; hit rate 4.3% among 94,000; NIH 3T3 viability, CellTiter-Glo ATP luminescence, 48-72 h; AID 1345082; further: nearly all actives have a fitted effect of over 55% in size
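Luminescent ATP readout (CellTiter-Glo, 10 min RT) after 48 or 72 hr compound exposure of NIH 3T3 cells seeded at 400 cells/well in 1536-well format; quantitative HTS.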
Hits are given with their value; 0 = inactive; ? = inconclusive; - = not tested or not shown. Unless noted, the call rests on the fitted dose curve; in most records, active means well fitted curve in the direction sought with a large enough effect; inconclusive means small, poorly fitted or top-dose-only effect, or another doubt; inactive means no such curve, though single readings can be large; an effect the other way counts as inactive or inconclusive.

SMILES | HEK293 tox | NPR1 antag | Luciferase inh | GPT2 inh | NIH3T3 tox
CCOC(=O)c1cc2cc(NC(=O)C3=CC(C)(C)Oc4ccc(OC)cc43)ccc2o1 | 45µM | - | - | - | ?
COCCNC(=O)[C@H]1C[C@H](Oc2ccccc2)CN1S(=O)(=O)c1ccccc1 | 0 | 0 | 0 | 0 | 0
O=C(NC1CCN(C(=O)c2ccc(-c3cccs3)cc2)CC1)c1ccccc1 | ? | - | - | 0 | ?
O=C(Cc1ccsc1)N1CCN(c2cc(-c3cccs3)[nH]n2)CC1 | ? | 0 | ? | 0 | ?
COCCn1cc(C(=O)NC2CCCc3c2[nH]c2ccccc32)c2ccccc2c1=O (centres undefined) | 44.7µM | 0 | 0 | ? | ?
c1cc(-c2nc3c(c(NCCCn4ccnc4)n2)CCNCC3)ccn1 | 0 | 0 | 0 | 0 | 0
COc1ccc(-c2[nH]nc3ncc(-c4cccnc4)nc23)c(C)c1 | ? | 0 | 0 | 0 | 28µM
CNc1nccc(N2CCC(CC(=O)N(C)CCCc3c(C)nn(C)c3C)CC2)n1 | ? | ? | 0 | 0 | ?
O=C(NCc1ccccn1)C1CCN(C(=O)c2ncn3c2COC(c2ccc(F)cc2)C3)CC1 (centres undefined) | 0 | 0 | 35.5µM | 0 | 0
O=C(Nc1ccc(Cl)cc1)N1Cc2[nH]cnc2C[C@H]1c1nc(-c2ccc3ccccc3c2)no1 | ? | 0 | 32µM | 0 | ?
CCOc1ccc(C(=O)N2CCC3(CC2)NC(=O)N(c2ccc(F)cc2)N3)cc1 | ? | 0 | 0 | ? | ?
CN(Cc1ccccc1)C(=O)CN1C(=O)COc2ccc(C(=O)COc3cccc(F)c3)cc21 | ? | 0 | 0 | 0 | 0
COc1ccc(NC(=O)[C@@H]2C[C@H](c3ccc(F)cc3)N(Cc3csc(C)n3)C2)cc1OC | ? | 0 | 0 | 0 | ?
CCNC(=O)N1CC(Oc2ccc(-c3nc(C)no3)cc2)C1 | ? | 0 | 0 | 0 | 0
CCc1ccc(NC(=O)c2ccc3c(c2)N(C)C2CCCCN2C3=O)cc1 (centres undefined) | ? | 0 | 14µM | 0 | ?
COc1ccc(CNc2cc(Cl)nc3ccnn23)cc1OC | ? | 0 | 0 | 0 | ?
COc1ccc2nc([C@H]3CCN(C(C)C)C3)[nH]c2c1 | 0 | ? | 22µM | 0 | 0
CC(C)[C@H](O)C(=O)N[C@@H](C)C(=O)N[C@@H]1C(=O)N(C)CCc2ccccc21 | - | - | - | 0 | -
Cc1nc(C(=O)N2CCOc3c(O)cc(-c4cccc(Cl)c4)cc3C2)cs1 | 17.8µM | ? | 0 | 0 | ?
O=C(C1CCCN(Cc2cccc(-c3cccs3)c2)C1)N1CCN(Cc2ccccc2)CC1 (centres undefined) | ? | - | - | 0 | 35µM
CCN1C(=O)CCc2cc(NS(=O)(=O)c3cn(C)c(C)n3)ccc21 | 0 | 0 | 0 | 0 | 0
Cc1ccccc1-c1ccnc(-c2nnc(C)n2Cc2ccccc2)c1 | 79µM | 0 | 0 | 0 | ?
CCOC(=O)C1CCCN(C(=O)C2CCc3nnc(C4CC4)n32)C1 (centres undefined) | ? | - | - | 0 | 25µM
CC1=C[C@@H](CN2CCN(CCO)CC2)[C@H](C(C)C)C[C@H]1Cc1nnc(-c2ccc(N(C)C)cc2)o1 | 14µM | 0 | 0 | 0 | 20µM
CN1CCC(NC[C@H]2O[C@@H](CO)[C@@H](O)[C@H]2N2CCOCC2)CC1 | 0 | 0 | 0 | 0 | 0
CCCS(=O)(=O)N1C[C@@H](Oc2ccccc2)C[C@H]1C(=O)NC | 0 | 0 | 0 | 0 | 0
Cc1cc(CNC(=O)C(C)Cn2nc(C)nc2C)c2[nH]c(-c3ccccc3)c(C)c2c1 (centres undefined) | ? | 0 | 20µM | 0 | ?
COc1ccc2cc(C3CN(c4ncnc(C)c4C)CCO3)ccc2c1 (centres undefined) | ? | 2.51µM | ? | 0 | ?
COc1ccc(Cn2cc(-c3ccc(F)c(C(N)=O)c3)cn2)cc1 | ? | 0 | 0 | 0 | ?
Cn1nc(-c2nncn2-c2ccccc2)c2c1CCN(C(=O)C1CCOCC1)C2 | 0 | - | - | 0 | 0

Source: PubChem
